Assay results published in PubChem BioAssay AID2405 (Southern Research Specialized Biocontainment Screening …, 2010).

assay: RSV cytopathic effect inhibition in HEp-2 – cell-based, probe candidates (AID 2405); conditions: HEp-2 cells, hits give high values; at 100 µM unless noted; call rule not given here

Maximum inhibition, inactive:
CC1(O)c2cc(Br)ccc2N=C2CCCN21 (stereo not drawn) 2.76%
COc1cccc(-n2c(SCC(=O)Nc3ccc4c(c3)CCC4)nc3ccccc3c2=O)c1 8.16%
O=C(CSc1nc2ccccc2c(=O)n1-c1ccc(F)cc1)Nc1ccc2c(c1)OCCO2 15% [at 50 µM]
O=C(Nc1nc(-c2ccc(Cl)cc2)cs1)c1ccc(Cl)cc1 2.44%
CCCN1CCN(CCCNC(=O)c2cc3c(s2)-c2c(C)cccc2OC3)CC1 0.38% [at 0.2 µM]
O=C(CSc1nc2ccccc2c(=O)n1-c1ccc(F)cc1)Nc1cccc2ccccc12 16.6%
Nc1ccc2nc3n(c(=O)c2c1)CCC3 1.81% [at 12.5 µM]
CN(C)CCCN1c2ccc([N+](=O)[O-])cc2CCc2cc([N+](=O)[O-])ccc21 10.2% [at 50 µM]
O=C(CSc1nc2cccc(I)c2c(=O)n1-c1ccccc1)Nc1ccc2c(c1)CCC2 5.17%
O=c1c2cc([N+](=O)[O-])ccc2nc2n1CCC2 1.3%
O=C(Nc1nc(-c2ccc(Cl)cc2)cs1)c1ccc(I)cc1 1.55% [at 25 µM]
CC1CCCC(C)N1CCCNC(=O)c1cc2c(s1)-c1ccccc1OC2 (stereo not drawn) 0.79% [at 0.78 µM]
C=CCN(C(=O)c1ccccc1Cl)c1nc(-c2ccc(OC)cc2)cs1 7.65%
COc1ccccc1NC(=O)CSc1nc2ccccc2c(=O)n1-c1ccc(F)cc1 3.44% [at 6.25 µM]
COc1ccc(Cn2nc(C)cc2OC(=O)c2ccccc2)cc1 0.91% [at 25 µM]
O=C(Nc1nc(-c2ccc(Cl)cc2)cs1)c1ccccc1Cl 4.1%
COc1cccc(C(NC(=O)c2ccccc2)c2ccc3cccnc3c2O)c1 (stereo not drawn) 3.45% [at 12.5 µM]
O=C(Nc1nc(-c2ccc(Cl)cc2)cs1)c1ccccc1F 3.06% [at 12.5 µM]
CCCCN(C(=O)c1ccccc1Cl)c1nc(-c2ccc(OC)cc2)cs1 5.05% [at 25 µM]
COc1ccc(-c2csc(NC(=O)c3cccc(Cl)c3)n2)cc1 1.49% [at 25 µM]
CC1CC(C)CN(C(=O)CSc2nc3ccccc3c(=O)n2-c2ccc(F)cc2)C1 (stereo not drawn) 2.13%
OC1c2cc(Br)ccc2N=C2CCCN21 (stereo not drawn) 13.5%
OC1c2c(F)cccc2N=C2CCCN21 (stereo not drawn) 0.86%
O=C(Nc1nc(-c2ccc(Cl)cc2)cs1)c1cccc(Cl)c1 6.93% [at 25 µM]
Cc1cccc2c1-c1sc(C(=O)NCCCN3CCCC(C)C3)cc1CO2 (stereo not drawn) 1.01% [at 0.78 µM]
Cc1cccc2c1-c1sc(C(=O)NCCCN3CCC(C)CC3)cc1CO2 0.67% [at 0.2 µM]
OC1c2cc(Br)ccc2N=C2CCCCCN21 (stereo not drawn) 1.05%
Cc1cc(OC(=O)c2c(F)cccc2F)n(Cc2ccccc2)n1 0.49% [at 3.13 µM]
